About 79,000 compounds went through this panel and 15% of them were active in at least one assay; those are over-represented in the sample as a whole. Values without a mark were called inactive. Activity calls are given as the source filed them. No stated cut-off is given here; in the data, active means growth inhibition above about 70%; inactive means the rest.
Tests used:
[1] = NCI Yeast Anticancer Drug Screen. Data for the rad50 strain (AID 155);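 further: 0% = growth of vehicle-only cultures of the same strain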; settings: S. cerevisiae rad50 strain growth inhibition, hits give high values
Procedure, shortened: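 Cells are treated with compound, grown, and their growth is then scored against vehicle-only cultures of the same repair-deficient yeast strain.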

[2] = NCI Yeast Anticancer Drug Screen. Data for the mec2-1 strain (AID 157); settings: S. cerevisiae mec2-1 strain, hits give high values
Procedure, shortened: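 Yeast mec2-1 mutant treated with compound. Readout: growth inhibition vs vehicle controls.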

[3] = NCI Yeast Anticancer Drug Screen. Data for the sgs1 mgt1 strain (AID 161);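 further: 0% = growth of cultures given vehicle only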; settings: S. cerevisiae sgs1 mgt1 strain, hits give high values
Procedure, shortened: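 Genetically altered yeast, compound exposure, growth inhibition relative to vehicle.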

[4] = NCI Yeast Anticancer Drug Screen. Data for the cln2 rad14 strain (AID 165);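 further: 0% = growth equal to vehicle treated cultures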; settings: S. cerevisiae cln2 rad14 strain, hits give high values
Procedure, shortened: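 cln2 rad14 yeast strain; compound exposure; growth inhibition read vs vehicle controls.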

[5] = NCI Yeast Anticancer Drug Screen. Data for the bub3 strain (AID 167); settings: S. cerevisiae bub3 mutant strain, hits give high values
Procedure, shortened: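 Part of a panel of yeast mutants defective in DNA damage repair or cell cycle regulation. Each strain is grown with compound, and inhibition is calculated relative to solvent-treated cultures.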

[6] = NCI Yeast Anticancer Drug Screen. Data for the mlh1 rad18 strain (AID 175); settings: S. cerevisiae mlh1 rad18 strain growth inhibition, hits give high values
Procedure, shortened: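 Yeast w/ defined DNA-repair lesions; compound exposure; growth vs vehicle controls → % inhibition.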

[7] = at 5.0 µM (retest, dose inferred, filed as 0.5)
[8] = at 50.0 µM (retest, dose inferred, filed as 5.0)

SMILES	growth inhibition [1, 7]	growth inhibition [1, 8]	growth inhibition ([1]; at 50.0 µM)	growth inhibition [2, 7]	growth inhibition [2, 8]	growth inhibition ([2]; at 50.0 µM)	growth inhibition [3, 7]	growth inhibition [3, 8]	growth inhibition ([3]; at 50.0 µM)	growth inhibition [4, 7]	growth inhibition [4, 8]	growth inhibition ([4]; at 50.0 µM)	growth inhibition [5, 7]	growth inhibition [5, 8]	growth inhibition ([5]; at 50.0 µM)	growth inhibition [6, 7]	growth inhibition [6, 8]	growth inhibition ([6]; at 50.0 µM)
Cc1cc(N/N=C/c2ccccn2)nc2ccccc12	20%	94% (active)	88.7% (active)	7%	95% (active)	92.3% (active)	21%	95% (active)	89.8% (active)	22%	93% (active)	83.9% (active)	8%	98% (active)	85.7% (active)	11%	95% (active)	90% (active)
CN(Cc1ccccc1)c1ccc(SC#N)cc1	-2%	82% (active)	81% (active)	-4%	61%	87.5% (active)	-5%	90% (active)	79.5% (active)	-5%	-4%	24.6%	6%	80% (active)	92.7% (active)	3%	85% (active)	89% (active)
O=[N+]([O-])CC(O)c1ccccc1 (stereo not given)	4%	26%	98.4% (active)	-1%	-3%	52.2%	-2%	1%	50.2%	-2%	-1%	98.6% (active)	-2%	1%	50.9%	-2%	4%	51.9%
NCCCN(CCCN)CCCNCc1c2ccccc2c(CNCCCN(CCCN)CCCN)c2ccccc12	88% (active)	99% (active)	90.6% (active)	62%	99% (active)	93% (active)	67%	98% (active)	93.3% (active)	36%	98% (active)	92.7% (active)	89% (active)	99% (active)	92.6% (active)	96% (active)	99% (active)	91.1% (active)
COc1cc(N(CCC#N)CCC#N)ccc1/C(N=Nc1ccc(C(=O)O)cc1)=N/NC(=O)c1cc(Br)ccc1O	9%	26%	74.8% (active)	12%	24%	62.1%	-13%	20%	25.7%	6%	12%	34%	14%	40%	59.2%	8%	21%	50.3%
CCCCN(CCCC)CCCCCCCCCCO	-2%	-2%	45.4%	-1%	1%	36.2%	1%	1%	52.6%	2%	0%	4.2%	3%	7%	70% (active)	-1%	-1%	25.4%
CC(=O)Nc1ccc(C(=O)CCl)cc1	98% (active)	98% (active)	76.3% (active)	96% (active)	99% (active)	51.7%	98% (active)	99% (active)	99% (active)	87% (active)	93% (active)	51.6%	99% (active)	99% (active)	7.6%	98% (active)	99% (active)	94.7% (active)
CCOC(=O)c1[nH]c(C#N)c(C(=O)OCC)c1C	6%	76% (active)	4.15%	1%	23%	26.4%	3%	17%	33.8%	1%	45%	12.6%	3%	48%	53.2%	4%	66%	10%
O=C(c1ccccc1)c1cc2ccccc2oc1=O	1%	71% (active)	63.1%	5%	35%	13.3%	1%	63%	60.5%	4%	52%	37.8%	-6%	61%	10.8%	9%	81% (active)	79% (active)
CCN(CC)CCNc1ccc([N+](=O)[O-])c2sc3ccccc3c(=O)c12	46%	95% (active)	86.2% (active)	13%	85% (active)	90.7% (active)	19%	84% (active)	41.2%	12%	60%	20.5%	27%	98% (active)	17.7%	33%	88% (active)	90.3% (active)

Reference: PubChem BioAssay (NCI)
